Assay results as given in PubChem BioAssay (NCI).
Compounds without any hit were thinned out: in the full panel of roughly 83,000, 20% have a hit.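 Note: values are percent growth. 100 is the growth of untreated cells, values between 100 and 0 indicate rising inhibition; between -100 and 0 indicates cell death.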 Values without a mark were called inactive. Activity calls are given as the source filed them. The calls were made as follows: active = growth percent below 10; inactive = the rest.

Assays:
Assay in all cases: NCI-60 one-dose screen, 48 h (100 = growth as untreated, 0 = no growth, -100 = all killed)
Conditions in all cases: 10 µM unless noted
[1] = tested on: HCT-15 colon
[2] = tested on: HT29 colon
[3] = tested on: SNB-75 CNS
[4] = tested on: SNB-19 CNS
[5] = tested on: U251 CNS
[6] = tested on: PC-3 prostate
[7] = tested on: SK-MEL-5 melanoma
[8] = tested on: UACC-62 melanoma
[9] = tested on: LOX IMVI melanoma
[10] = tested on: SK-MEL-28 melanoma

| SMILES | growth [1] | growth [2] | growth [3] | growth [4] | growth [5] | growth [6] | growth [7] | growth [8] | growth [9] | growth [10] |
| --- | --- | --- | --- | --- | --- | --- | --- | --- | --- | --- |
| CN(C(=O)NCc1cccc(F)c1Cl)[C@H](COC(=O)Nc1cc2ccccc2cn1)CC(O)CO (stereo not given in full) | 101% | 99.4% | -21.4% (active) | 97.2% | 74% | 80.8% | 103% | 106% | 61.9% | 119% |
| Cc1ccc(NC2=C(Cl)C(=O)c3nc(C)ccc3C2=O)cc1 | -77.1% (active) | 82.4% | -41.9% (active) | 47.3% | 41.3% | 29.9% | -90.8% (active) | -70.4% (active) | -78.2% (active) | -79% (active) |
| COc1ccc2c(c1)/C(=C/c1sc(=S)n(Cc3ccco3)c1O)C=N2 | 17.8% | 15.8% | 1.19% (active) | 44.5% | 37% | 61.6% | 52.2% | 38.9% | 35.9% | 47.4% |
| COc1ccc(-c2nc(NN)c3c(C)nn(-c4ccc(F)cc4)c3n2)cc1 | 31.2% | 7.11% (active) | 23.3% | 35.1% | 27.1% | 42.3% | 40.7% | 36.2% | 41.9% | 61.4% |
| Cc1ccc(S(=O)(=O)N/N=C/C2(c3ccccc3)CC2)cc1 | 115% | 109% | 88.2% | 99.3% | 103% | 93.7% | 105% | 102% | 96.9% | 106% |
| Cc1c(C(=O)NCCCc2ccccc2)sc2ncc(-c3ccc(Br)cc3)n12 | 104% | 120% | 98.4% | 101% | 100% | 102% | 101% | 95.7% | 99.1% | 104% |
| Brc1c[n+](Cc2ccc3ccccc3c2)cn1Cc1ccc2ccccc2c1 | 93.6% | 7.66% (active) | -30.8% (active) | 17.3% | 21.5% | 8.5% (active) | -85.2% (active) | -59.8% (active) | -89% (active) | -3.7% (active) |
| COc1ccc(C(=S)N2CCN(c3cccc(C)c3)CC2)cc1OC | 44.5% | 43.3% | 59.7% | 78.5% | 53.9% | 75.3% | 60.2% | 64% | 55.7% | 75.7% |
| COc1cc(Nc2nc(NCCN)nc3cc[nH]c(=O)c23)cc(OC)c1 | 102% | 73.6% | 90.3% | 102% | 85.8% | 113% | 81.6% | 57.2% | 51.8% | 102% |
| CNc1ccc(Nc2cccc(C)c2)c2c1C(=O)c1ccccc1C2=O | 85.1% | 96.6% | 96.3% | 99.6% | 95.4% | 95% | 91% | 64.9% | 81.5% | 114% |
| O=c1c2cc(F)cc(Cl)c2sc2c(NCCCNCCO)nc3ccccc3c12 | 77.3% | 3.35% (active) | 74.6% | 88.1% | 75.8% | 82.7% | 98.9% | 99.9% | 66% | 108% |
| CN(C)CC#Cc1ccc2ncc(C#N)c(Nc3ccc(F)c(Cl)c3)c2c1 | 32% | 66% | 48.1% | 76.4% | 63.8% | 40.5% | 51.4% | 42.9% | 49% | 69.4% |
| COc1nc2ccccc2cc1-c1nc2c(cnn2-c2ccc(Br)cc2)c(=O)[nH]1 | 24% | 8.03% (active) | -12.9% (active) | 21.5% | 15.7% | 13.6% | 5.23% (active) | 24.9% | 31.7% | 43.4% |
| Cc1ccc(-c2nc3c(c(-c4ccccc4)nn3-c3ccccc3)c(-c3ccc(O)cc3)c2C#N)cc1 | 28.8% | 107% | 40.5% | 69.1% | 41.6% | 34.3% | 77.6% | 63.7% | 12.2% | 67.1% |
| C[C@]12CC[C@@H]3c4cc(OC(F)F)c(OS(N)(=O)=O)cc4CC[C@H]3[C@@H]1CC[C@@H]2OS(N)(=O)=O | 20.1% | 106% | -3.22% (active) | 53.6% | 33.1% | 52.2% | 27% | 54.1% | 32.8% | 50% |
| COc1ccc2nc(NCCCNCCO)c3sc4ccc(F)cc4c(=O)c3c2c1 | -47.9% (active) | -43.7% (active) | 54.1% | 61.5% | -33.2% (active) | 38.9% | 85% | 65.7% | -97% (active) | 68.9% |
| CC(=O)OC[C@H]1OC(Sc2sc(C(=O)c3ccc(Br)cc3)c(N)c2-c2nc3ccccc3s2)[C@H](OC(C)=O)[C@@H](OC(C)=O)[C@H]1OC(C)=O (stereo not given in full) | 99.7% | 106% | 74.5% | 87.4% | 96.2% | 70.8% | 36.3% | 60.4% | 96.8% | 104% |
| CC1Cc2ccccc2N1NC(=O)c1ccc(Cl)c(S(N)(=O)=O)c1 (stereo not given) | 106% | 99.9% | 90.4% | 102% | 100% | 88% | 101% | 99.4% | 96.2% | 104% |
| O=c1c2cc(F)ccc2sc2c(N3CCCCC3)nc3ccccc3c12 | 103% | 98% | 90.2% | 101% | 94.1% | 98.1% | 97.8% | 96.1% | 97.1% | 109% |
| CCCCn1c(=O)c(-c2cc(-c3ccc(Cl)cc3)nc(-c3ccc(Cl)cc3)c2)cc2cc(C)ccc21 | 101% | 101% | 98.5% | 98.8% | 106% | 97.2% | 104% | 89.7% | 98.5% | 107% |
| CCCSc1nc2ccc(C)cc2cc1/C=[N+](\[O-])c1ccccc1 | 11.5% | 10% (active) | 21.4% | 37.2% | 12.8% | 23.1% | 27.6% | 31.3% | 19% | 48.3% |

| SMILES | growth [1] | growth [2] | growth [3] | growth [4] | growth [5] | growth [6] | growth [7] | growth [8] | growth [9] | growth [10] |
| --- | --- | --- | --- | --- | --- | --- | --- | --- | --- | --- |
| O=C(O)c1cn(C2CC2)c2cc(N3CCN(C(=O)Nc4nc(-c5ccccc5)cs4)CC3)c(F)cc2c1=O | 29.9% | 4.04% (active) | 9.5% (active) | 21.6% | 9.17% (active) | 11.3% | 3.08% (active) | 15.2% | -81.8% (active) | 52.9% |
| O=C1NC(=O)C(Cn2cnc3ccccc32)N1 (stereo not given) | 101% | 105% | 85.7% | 95.5% | 101% | 95% | 101% | 98.5% | 97.8% | 104% |
| CN(C)CCS(=O)(=O)Nc1cc(-c2ccc3ncc(C#N)c(Nc4ccc(F)c(Cl)c4)c3c2)cnc1Cl | -14.6% (active) | 5.5% (active) | -21% (active) | -67.2% (active) | -46.2% (active) | -43.5% (active) | -89.8% (active) | -77.2% (active) | -61.3% (active) | -31.5% (active) |
| COc1ccc(-c2cnc3ccccc3n2)cc1 | 99.9% | 118% | 72.4% | 93.6% | 86.3% | 98% | 101% | 91.6% | 101% | 104% |
| Nc1nc(Cl)cc(=O)n1Cc1ccccc1 | 98.3% | 103% | 82.3% | 93.7% | 101% | 95.7% | 108% | 88.6% | 92.1% | 108% |
| O=C(Nc1ccc(Cl)cc1F)c1cc(Cl)ccc1O | -4.97% (active) | 19.5% | -6.93% (active) | 13.6% | 9.73% (active) | 0.161% (active) | -90.5% (active) | -41.2% (active) | -18.9% (active) | -3.71% (active) |
| Cc1cccc(NC2=C(Cl)C(=O)c3nc(C)ccc3C2=O)c1 | -54.8% (active) | 115% | -64.9% (active) | 23.7% | 32.8% | 24.6% | -93% (active) | -67% (active) | -54.6% (active) | -54.5% (active) |
| COc1ccc(-c2nc(NCCO)[nH]c(=O)c2C#N)cc1 | 104% | 94.7% | 91.8% | 105% | 103% | 91.4% | 107% | 102% | 103% | 108% |
| CCN1C(=O)N(CC)C2Nn3c(s/c(=C\c4ccc([N+](=O)[O-])cc4)c3=O)=NC21 (stereo not given) | 61.6% | 109% | 82% | 89.3% | 80.3% | 16% | 93.4% | 75.6% | 94.2% | 78.4% |
| COc1ccc(-c2nc3sc(-c4ccccc4)cn3n2)cc1 | 30.4% | 29.6% | 65.2% | 65.9% | 78.8% | 66.5% | 34.4% | 57.2% | 54.4% | 67.6% |
| O=C1c2cccc3cccc(c23)C(=O)N1N1C(=O)c2cccc3c(NC4CCCCC4)ccc(c23)C1=O | 96.6% | 95.9% | 87.5% | 89.1% | 99.7% | 83.6% | 96.7% | 83.5% | 92.1% | 100% |
| C#C[C@]1(O)CC[C@H]2[C@@H]3CC=C4c5sc(Nc6ccccc6)nc5CC[C@]4(C)[C@H]3CC[C@@]21C | -28.1% (active) | 6.31% (active) | -22.2% (active) | 49.4% | 13.8% | 10.4% | 14.2% | 19.6% | -6.23% (active) | -19.9% (active) |
| COc1c(B(O)O)cc(C)cc1-c1nc2ccc3[nH]ncc3c2c2c1CCCC2 | 21.6% | 38.6% | -34.4% (active) | 74% | 60.6% | 61.9% | 80.4% | 69.5% | 30.7% | 93.8% |
| C/C(=C\C(=O)c1ccc(Cl)cc1)c1ccc(Cl)cc1 | 44.6% | 109% | 92.8% | 99.9% | 100% | 87.8% | 94.1% | 92.8% | 100% | 111% |
| Cc1c(C(=O)/C=C/Nc2c(Cl)cc(S(N)(=O)=O)cc2Cl)sc2nc3ccccc3n12 | 105% | 108% | 93.6% | 99.3% | 107% | 104% | 104% | 101% | 97.3% | 103% |
| CCCCCCn1c(-c2ccc(C(=O)O/N=C(\N)c3ccc4c(c3)OCO4)cc2)nc(-c2ccccc2)c1-c1ccccc1 | 7.82% (active) | 36.3% | -6.91% (active) | 55.3% | 8.25% (active) | 23.2% | 62% | 48.1% | -95.1% (active) | 59.1% |
| CCOC(=O)c1sc2ncc(-c3ccc(OC)cc3)n2c1C | 90.2% | 102% | 92% | 92.4% | 105% | 92.1% | 94.3% | 78.6% | 93.4% | 106% |
| COc1cc(C(=O)c2cnc(-c3c[nH]c4cccc(C)c34)[nH]2)cc(OC)c1OC | 12% | 6.72% (active) | 20.3% | 37.9% | 17.7% | 19.4% | -30.7% (active) | 32.6% | 24.9% | 59.3% |
| NCCCNc1nc2ccccc2c2c(=O)c3cccc(F)c3sc12 | 9.25% (active) | -14.1% (active) | 42.7% | 44% | 28.5% | 48.5% | 72.9% | 75.9% | -96.8% (active) | 85.1% |
| NCCCNc1nc2ccc(Cl)cc2c2c(=O)c3cc(F)ccc3sc12 | 47.9% | -12.1% (active) | 54.2% | 77.1% | 38.1% | 58.2% | 94.3% | 97.4% | -62.3% (active) | 103% |
